Drawing on publication PMC8384837, “Expanding the binding specificity for RNA recognition by a PUF domain”, this text covers binding signal for four sequences.

What all share (assay): yeast three-hybrid, YBZ-1, SC-Leu-His + 0.5 mM 3-AT, 4 days
Holding throughout (settings): tags: N-Gal4 AD-HA kept; label: inside an RPR1-promoter hybrid RNA with tandem MS2 sites; ssRNA

The target in one experiment is PUM1 PUF domain R4-WAG (Homo sapiens, UniProt Q14671 828-1176, N971W;H972A;Q975G). A digest of the protocol:
(§1)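 Each repeat of the Pumilio-1 PUF domain was randomized at its three base-contacting residues, and these libraries were co-expressed from a centromeric plasmid with matching RNA elements in strain YBZ-1. After four days on SC-Leu (input) or SC-Leu-His + 0.5 mM 3-AT (selection), the repeat regions were PCR-amplified and Illumina-sequenced. The interaction score compares variant frequency between input and selection as a log change, computed in log2 with a pseudocount of 1 for absent variants.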

The target of the next experiment is PUM1 PUF domain R7-RRM (Homo sapiens, UniProt Q14671 828-1176, S1079R;N1080R;E1083M). Summed up:
as §1

The next experiment concerns the target PUM1 PUF domain R3-TAQ (Homo sapiens, UniProt Q14671 828-1176, C935T;R936A). Summed up: as §1
A further experiment deals with PUM1 PUF domain R3-DYE (Homo sapiens, UniProt Q14671 828-1176, C935D;R936Y;Q939E). A digest of the protocol: as §1
Another experiment deals with PUM1 PUF domain R5-RAG (Homo sapiens, UniProt Q14671 828-1176, C1007R;R1008A;Q1011G). Summed up: as §1
The next experiment deals with PUM1 PUF domain R5-RRK (Homo sapiens, UniProt Q14671 828-1176, C1007R;Q1011K). A digest of the protocol: as §1
In a further experiment the target is PUM1 PUF domain R3-IFG (Homo sapiens, UniProt Q14671 828-1176, C935I;R936F;Q939G). Summed up: as §1
In a further experiment the target is PUM1 PUF domain R4-MPV (Homo sapiens, UniProt Q14671 828-1176, N971M;H972P;Q975V). Summed up:
as §1

In the next experiment the target is PUM1 PUF domain R3-PFL (Homo sapiens, UniProt Q14671 828-1176, C935P;R936F;Q939L). Summed up: as §1
For a further experiment, the target named is PUM1 PUF domain R8-QWS (Homo sapiens, UniProt Q14671 828-1176, N1122Q;Y1123W;Q1126S). Summed up: as §1
For a further experiment, the target named is PUM1 PUF domain R8-HWL (Homo sapiens, UniProt Q14671 828-1176, N1122H;Y1123W;Q1126L). A digest of the protocol: as §1
The next experiment addresses PUM1 PUF domain R3-CNY (Homo sapiens, UniProt Q14671 828-1176, R936N;Q939Y). A digest of the protocol:
as §1

The target in a further experiment is T1, PUM1 PUF domain R6-SFQ (Homo sapiens, UniProt Q14671 828-1176, N1043S;Y1044F).
T1 sequence: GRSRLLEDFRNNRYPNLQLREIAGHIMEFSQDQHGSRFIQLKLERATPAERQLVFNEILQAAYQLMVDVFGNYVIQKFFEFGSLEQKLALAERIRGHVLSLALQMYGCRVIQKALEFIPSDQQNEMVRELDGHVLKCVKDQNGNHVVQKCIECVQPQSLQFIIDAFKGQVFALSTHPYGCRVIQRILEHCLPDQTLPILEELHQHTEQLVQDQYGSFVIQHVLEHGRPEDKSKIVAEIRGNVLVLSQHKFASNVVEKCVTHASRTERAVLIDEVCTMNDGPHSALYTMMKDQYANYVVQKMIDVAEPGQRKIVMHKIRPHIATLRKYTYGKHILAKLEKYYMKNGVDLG
A digest of the protocol: as §1

Take “GGCUAGAACUAGUGGAUCCCCCGGCGCCCGGCGGCUCGAGCCCGGGUAAGUGUACAUAGUCUGCAUGCCGCCGGGCGCCAUGCCUGCAGGUCGACUCUAGAAAACAUG”: in the experiment with PUM1 PUF domain R4-WAG, the binding signal is 3.92 log2 enrichment (interaction score).

Consider “GGCUAGAACUAGUGGAUCCCCCGGCGCCCGGCGGCUCGAGCCCGGGUAAGUCUAAAUAGUCUGCAUGCCGCCGGGCGCCAUGCCUGCAGGUCGACUCUAGAAAACAUG”, for which the binding signal in the experiment with PUM1 PUF domain R7-RRM was 4.89 log2 enrichment (interaction score).

“GGCUAGAACUAGUGGAUCCCCCGGCGCCCGGCGGCUCGAGCCCGGGUAAGUGUAAAUAGUCUGCAUGCCGCCGGGCGCCAUGCCUGCAGGUCGACUCUAGAAAACAUG”: the binding signal with PUM1 PUF domain R3-TAQ was 4.25 log2 enrichment (interaction score); with PUM1 PUF domain R3-DYE it was 3.76 log2 enrichment (interaction score); in the experiment with PUM1 PUF domain R5-RAG it was 0.1 log2 enrichment (interaction score); with PUM1 PUF domain R5-RRK it was 1.82 log2 enrichment (interaction score); with PUM1 PUF domain R3-IFG, 3.21 log2 enrichment (interaction score); with PUM1 PUF domain R4-MPV it was 2.14 log2 enrichment (interaction score). Moreover, the binding signal in the experiment with PUM1 PUF domain R3-PFL was 3.64 log2 enrichment (interaction score); with PUM1 PUF domain R8-QWS, 4.13 log2 enrichment (interaction score); with PUM1 PUF domain R4-WAG, 2.25 log2 enrichment (interaction score); with PUM1 PUF domain R8-HWL, 3.96 log2 enrichment (interaction score); in the experiment with PUM1 PUF domain R3-CNY, 3.55 log2 enrichment (interaction score); in the experiment with PUM1 PUF domain R6-SFQ it was 2.98 log2 enrichment (interaction score).

As for “GGCUAGAACUAGUGGAUCCCCCGGCGCCCGGCGGCUCGAGCCCGGGUAAGCGUAAAUAGUCUGCAUGCCGCCGGGCGCCAUGCCUGCAGGUCGACUCUAGAAAACAUG”, the binding signal with PUM1 PUF domain R8-HWL was 4.14 log2 enrichment (interaction score).
